Among the data in article PMC7862700, “An all-to-all approach to the identification of sequence-specific readers for epigenetic DNA modifications on cytosine” are binding signal values, retold here.

What all share (assay): DAPPL (digital affinity profiling via proximity ligation, sequencing); 10 mM Tris-HCl pH 7.5, 50 mM NaCl, 1 mM DTT, 4% glycerol, room temperature, 30 min; GST-TFs on glutathione beads, 16-mer random dsDNA library, 0.1% formaldehyde crosslink after washing; high values mean tight binding
Common to all, as to settings: protein: recombinant; tags: N-terminal GST; dsDNA, one strand shown

For test [1], the target named is T1, FLI1 (Homo sapiens, UniProt Q01543 1-452).
T1 sequence: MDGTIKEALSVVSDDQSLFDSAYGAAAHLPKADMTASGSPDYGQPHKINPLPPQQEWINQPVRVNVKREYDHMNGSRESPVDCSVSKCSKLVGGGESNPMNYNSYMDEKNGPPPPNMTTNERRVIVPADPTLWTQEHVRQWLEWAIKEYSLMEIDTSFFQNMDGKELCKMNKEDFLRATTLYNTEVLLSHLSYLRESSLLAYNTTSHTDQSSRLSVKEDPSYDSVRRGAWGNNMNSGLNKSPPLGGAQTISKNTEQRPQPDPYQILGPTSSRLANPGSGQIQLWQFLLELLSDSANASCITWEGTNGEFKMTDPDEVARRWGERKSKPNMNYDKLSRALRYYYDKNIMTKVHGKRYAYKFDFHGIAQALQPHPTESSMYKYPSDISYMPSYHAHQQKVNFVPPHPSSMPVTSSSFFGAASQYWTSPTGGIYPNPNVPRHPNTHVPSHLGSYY
Summed up:
(§1)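 Binding signal is each hexamer's read frequency for a factor divided by its frequency in the tag-only sample. The factors were GST-fused human transcription factors from yeast, captured on glutathione beads, DNA-barcoded and pooled with that sample. Pools were incubated with 200 nmole of a random double-stranded 16-mer DNA library in Tris/NaCl/DTT/glycerol buffer at room temperature for 30 min, then washed, crosslinked with 0.1% formaldehyde, proximity-ligated with BsaI/T4 ligase (1 h, 37 °C), PCR-amplified and sequenced on an Illumina NextSeq500.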

The target of test [2] is T2, ELK1 (Homo sapiens, UniProt P19419 1-428).
T2 sequence: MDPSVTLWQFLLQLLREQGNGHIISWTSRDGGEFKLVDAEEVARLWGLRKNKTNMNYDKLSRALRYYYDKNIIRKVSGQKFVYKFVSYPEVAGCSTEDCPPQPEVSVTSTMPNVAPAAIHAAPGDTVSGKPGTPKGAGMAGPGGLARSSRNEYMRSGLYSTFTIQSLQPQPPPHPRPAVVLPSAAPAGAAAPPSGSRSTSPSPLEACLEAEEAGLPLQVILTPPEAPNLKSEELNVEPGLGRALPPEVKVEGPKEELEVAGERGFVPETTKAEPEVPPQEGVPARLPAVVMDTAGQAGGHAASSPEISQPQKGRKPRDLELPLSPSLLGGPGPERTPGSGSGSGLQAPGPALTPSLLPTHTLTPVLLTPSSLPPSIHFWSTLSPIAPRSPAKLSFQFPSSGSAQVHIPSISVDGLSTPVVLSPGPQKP
Summed up:
as §1

Test [3] deals with T3, GABPA (Homo sapiens, UniProt Q06546 1-454).
T3 sequence: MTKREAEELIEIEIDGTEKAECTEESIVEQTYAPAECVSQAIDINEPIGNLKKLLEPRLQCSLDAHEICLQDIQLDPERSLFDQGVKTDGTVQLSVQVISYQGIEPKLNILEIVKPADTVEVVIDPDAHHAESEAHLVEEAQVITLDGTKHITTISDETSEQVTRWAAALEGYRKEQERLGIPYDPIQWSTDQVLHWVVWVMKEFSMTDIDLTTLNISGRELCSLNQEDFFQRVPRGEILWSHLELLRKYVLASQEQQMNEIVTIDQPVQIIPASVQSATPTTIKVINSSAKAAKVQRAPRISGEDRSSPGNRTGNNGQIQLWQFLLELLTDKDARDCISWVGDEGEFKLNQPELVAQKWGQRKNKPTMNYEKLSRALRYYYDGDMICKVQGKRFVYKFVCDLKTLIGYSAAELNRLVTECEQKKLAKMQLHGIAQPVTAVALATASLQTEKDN
Summed up: as §1

In test [4] the target is T4, ERG (Homo sapiens, UniProt P11308 1-479).
T4 sequence: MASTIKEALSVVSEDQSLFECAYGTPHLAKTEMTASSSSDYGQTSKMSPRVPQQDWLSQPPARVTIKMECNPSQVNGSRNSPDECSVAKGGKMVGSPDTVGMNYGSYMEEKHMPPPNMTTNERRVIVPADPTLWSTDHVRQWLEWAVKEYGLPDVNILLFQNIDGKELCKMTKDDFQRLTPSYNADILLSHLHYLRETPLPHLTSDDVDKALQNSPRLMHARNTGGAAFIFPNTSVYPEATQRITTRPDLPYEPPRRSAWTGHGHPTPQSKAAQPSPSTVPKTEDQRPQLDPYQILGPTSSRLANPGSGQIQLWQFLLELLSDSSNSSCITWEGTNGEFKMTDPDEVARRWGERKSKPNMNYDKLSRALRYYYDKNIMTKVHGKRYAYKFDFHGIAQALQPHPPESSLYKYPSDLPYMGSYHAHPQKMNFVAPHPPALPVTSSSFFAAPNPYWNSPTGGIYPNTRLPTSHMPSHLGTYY
The procedure, abridged:
as §1

The target in test [5] is ELF1 (Homo sapiens, UniProt P32519 1-619). The procedure, abridged:
as §1

Test [6] addresses T5, EHF (Homo sapiens, UniProt Q9NZC4 1-300).
T5 sequence: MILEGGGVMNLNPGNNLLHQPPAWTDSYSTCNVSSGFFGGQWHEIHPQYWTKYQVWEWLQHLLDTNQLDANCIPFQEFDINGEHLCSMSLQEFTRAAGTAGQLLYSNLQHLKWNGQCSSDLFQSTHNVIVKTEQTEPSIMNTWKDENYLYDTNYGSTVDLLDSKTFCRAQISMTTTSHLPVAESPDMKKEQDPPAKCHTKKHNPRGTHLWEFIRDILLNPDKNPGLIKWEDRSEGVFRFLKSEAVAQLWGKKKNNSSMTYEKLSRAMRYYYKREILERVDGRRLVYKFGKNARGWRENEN
Summed up:
as §1

Test [7] deals with SPI1 (Homo sapiens, UniProt P17947 1-270). The procedure, abridged:
as §1

Test [8] deals with SPIB (Homo sapiens, UniProt Q01892 1-262). Summed up: as §1
Chain of SPIB (Q01892 whole entry): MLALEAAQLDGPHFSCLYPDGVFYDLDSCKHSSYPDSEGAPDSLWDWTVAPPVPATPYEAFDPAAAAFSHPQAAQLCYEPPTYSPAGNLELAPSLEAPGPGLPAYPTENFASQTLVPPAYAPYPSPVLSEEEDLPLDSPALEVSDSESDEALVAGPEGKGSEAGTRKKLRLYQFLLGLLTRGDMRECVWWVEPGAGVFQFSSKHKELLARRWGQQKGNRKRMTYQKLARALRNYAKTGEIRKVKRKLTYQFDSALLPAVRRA
The target in test [9] is T6, ELK3 (Homo sapiens, UniProt P41970 1-407).
T6 sequence: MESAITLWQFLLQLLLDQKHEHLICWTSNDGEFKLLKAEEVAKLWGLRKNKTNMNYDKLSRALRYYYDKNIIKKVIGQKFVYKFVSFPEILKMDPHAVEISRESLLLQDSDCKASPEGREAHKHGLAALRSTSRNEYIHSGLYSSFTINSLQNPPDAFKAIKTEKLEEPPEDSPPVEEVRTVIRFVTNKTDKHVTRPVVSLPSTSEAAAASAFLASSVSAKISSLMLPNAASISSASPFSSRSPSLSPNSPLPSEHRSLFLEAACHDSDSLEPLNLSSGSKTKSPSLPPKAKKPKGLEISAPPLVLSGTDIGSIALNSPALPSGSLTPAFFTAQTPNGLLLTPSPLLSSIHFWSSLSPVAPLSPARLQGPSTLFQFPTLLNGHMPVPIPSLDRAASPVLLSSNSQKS
Summed up: as §1

The target of test [10] is T7, FEV (Homo sapiens, UniProt Q99581 1-238).
T7 sequence: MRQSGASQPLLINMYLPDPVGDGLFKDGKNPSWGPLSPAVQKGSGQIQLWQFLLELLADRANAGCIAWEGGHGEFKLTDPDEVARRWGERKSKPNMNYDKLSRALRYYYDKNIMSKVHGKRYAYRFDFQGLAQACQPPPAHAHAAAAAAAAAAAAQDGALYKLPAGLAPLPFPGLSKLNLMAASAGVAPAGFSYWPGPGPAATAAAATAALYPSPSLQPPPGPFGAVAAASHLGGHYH
The procedure, abridged:
as §1

Test [11] concerns the target ETV5 (Homo sapiens, UniProt P41161 1-510). Summed up: as §1
Test [12] has as its target T8, SPIC (Homo sapiens, UniProt Q8N5J4 1-248).
T8 sequence: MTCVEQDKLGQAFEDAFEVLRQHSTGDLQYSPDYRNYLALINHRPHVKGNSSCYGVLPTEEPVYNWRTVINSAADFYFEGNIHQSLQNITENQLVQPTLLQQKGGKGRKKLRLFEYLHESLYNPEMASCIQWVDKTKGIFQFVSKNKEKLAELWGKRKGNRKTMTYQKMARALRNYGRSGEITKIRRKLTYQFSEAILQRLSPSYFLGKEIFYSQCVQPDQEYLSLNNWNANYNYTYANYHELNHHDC
Summed up: as §1

For test [13], the target named is ELF4 (Homo sapiens, UniProt Q99607 1-663). The procedure, abridged: as §1
Chain of ELF4 (Q99607 whole entry): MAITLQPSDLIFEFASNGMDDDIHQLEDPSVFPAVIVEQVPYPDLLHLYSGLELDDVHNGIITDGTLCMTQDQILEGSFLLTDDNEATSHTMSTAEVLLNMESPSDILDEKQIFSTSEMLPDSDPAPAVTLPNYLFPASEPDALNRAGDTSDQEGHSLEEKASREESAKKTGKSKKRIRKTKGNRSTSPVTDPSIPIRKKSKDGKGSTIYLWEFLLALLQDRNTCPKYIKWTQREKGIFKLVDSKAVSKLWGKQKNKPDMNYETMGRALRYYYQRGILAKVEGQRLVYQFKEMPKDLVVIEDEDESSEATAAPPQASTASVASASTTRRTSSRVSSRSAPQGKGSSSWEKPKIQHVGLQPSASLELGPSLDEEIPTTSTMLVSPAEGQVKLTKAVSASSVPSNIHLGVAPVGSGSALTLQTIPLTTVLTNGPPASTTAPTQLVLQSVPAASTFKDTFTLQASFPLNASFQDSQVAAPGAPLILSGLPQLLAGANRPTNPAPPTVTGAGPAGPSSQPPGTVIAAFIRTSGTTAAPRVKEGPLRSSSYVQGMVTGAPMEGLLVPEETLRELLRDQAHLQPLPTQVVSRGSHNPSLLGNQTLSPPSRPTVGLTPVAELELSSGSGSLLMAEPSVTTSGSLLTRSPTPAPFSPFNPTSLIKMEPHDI
The target in test [14] is T9, ELK4 (Homo sapiens, UniProt P28324-2 1-405).
T9 sequence: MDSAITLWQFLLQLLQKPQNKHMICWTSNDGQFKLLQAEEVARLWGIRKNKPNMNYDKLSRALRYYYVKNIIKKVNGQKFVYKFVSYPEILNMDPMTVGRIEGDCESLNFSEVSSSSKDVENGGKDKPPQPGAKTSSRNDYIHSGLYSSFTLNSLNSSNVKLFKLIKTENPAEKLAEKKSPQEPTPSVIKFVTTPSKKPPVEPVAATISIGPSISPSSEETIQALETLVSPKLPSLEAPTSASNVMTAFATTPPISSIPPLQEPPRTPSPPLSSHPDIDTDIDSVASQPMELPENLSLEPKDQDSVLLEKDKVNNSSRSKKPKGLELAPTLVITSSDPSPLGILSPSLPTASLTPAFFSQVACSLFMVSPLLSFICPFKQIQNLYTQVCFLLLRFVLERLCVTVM
Summed up:
as §1

Test [15] has as its target T10, ETV2 (Homo sapiens, UniProt O00321 1-342).
T10 sequence: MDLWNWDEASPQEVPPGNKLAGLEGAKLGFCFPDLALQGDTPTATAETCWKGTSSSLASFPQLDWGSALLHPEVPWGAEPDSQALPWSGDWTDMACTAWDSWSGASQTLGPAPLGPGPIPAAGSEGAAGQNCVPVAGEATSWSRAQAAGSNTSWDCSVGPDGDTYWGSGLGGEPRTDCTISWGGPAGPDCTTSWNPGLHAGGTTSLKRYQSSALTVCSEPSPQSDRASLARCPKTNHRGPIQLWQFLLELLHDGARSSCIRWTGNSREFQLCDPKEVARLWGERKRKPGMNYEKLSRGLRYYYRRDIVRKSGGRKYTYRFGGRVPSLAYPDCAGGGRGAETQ
The procedure, abridged: as §1

Test [16] concerns the target T11, ELF3 (Homo sapiens, UniProt P78545 1-371).
T11 sequence: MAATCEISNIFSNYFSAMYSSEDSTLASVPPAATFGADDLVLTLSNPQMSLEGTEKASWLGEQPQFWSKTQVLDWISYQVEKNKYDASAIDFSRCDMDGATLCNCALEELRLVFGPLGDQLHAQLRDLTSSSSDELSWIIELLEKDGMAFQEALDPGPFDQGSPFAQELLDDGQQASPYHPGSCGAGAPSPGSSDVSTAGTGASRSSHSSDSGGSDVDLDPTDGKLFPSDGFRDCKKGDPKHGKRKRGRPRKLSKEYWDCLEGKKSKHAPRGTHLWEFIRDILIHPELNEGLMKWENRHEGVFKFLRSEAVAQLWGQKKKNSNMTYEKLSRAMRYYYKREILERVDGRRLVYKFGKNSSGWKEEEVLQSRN
Summed up:
as §1

Test [17] deals with CRX (Homo sapiens, UniProt O43186 1-299). Summed up: as §1
Chain of CRX (O43186 whole entry): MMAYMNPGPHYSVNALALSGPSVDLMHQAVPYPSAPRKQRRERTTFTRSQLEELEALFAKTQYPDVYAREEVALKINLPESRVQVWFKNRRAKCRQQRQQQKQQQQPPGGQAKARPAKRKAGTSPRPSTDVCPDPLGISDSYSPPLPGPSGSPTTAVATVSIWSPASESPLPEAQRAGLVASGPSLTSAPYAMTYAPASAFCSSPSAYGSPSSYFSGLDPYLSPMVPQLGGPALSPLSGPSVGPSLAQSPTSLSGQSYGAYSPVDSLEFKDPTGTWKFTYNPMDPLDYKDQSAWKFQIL
In test [18] the target is ETV1 (Homo sapiens, UniProt P50549 1-477). Summed up: as §1
Chain of ETV1 (P50549 whole entry): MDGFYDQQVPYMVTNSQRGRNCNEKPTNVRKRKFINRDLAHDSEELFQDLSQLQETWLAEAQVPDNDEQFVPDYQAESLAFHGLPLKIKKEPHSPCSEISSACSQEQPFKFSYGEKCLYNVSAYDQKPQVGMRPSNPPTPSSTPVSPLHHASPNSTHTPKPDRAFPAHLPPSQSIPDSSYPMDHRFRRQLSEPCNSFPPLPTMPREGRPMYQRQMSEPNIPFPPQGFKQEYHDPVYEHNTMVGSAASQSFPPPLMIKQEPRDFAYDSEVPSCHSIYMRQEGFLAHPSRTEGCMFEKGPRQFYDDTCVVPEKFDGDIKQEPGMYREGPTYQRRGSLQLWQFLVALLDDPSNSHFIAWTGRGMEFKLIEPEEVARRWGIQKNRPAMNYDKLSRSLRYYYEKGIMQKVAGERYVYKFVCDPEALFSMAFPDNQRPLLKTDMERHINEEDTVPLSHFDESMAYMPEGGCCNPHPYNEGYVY

Chain of ETV5 (P41161 whole entry): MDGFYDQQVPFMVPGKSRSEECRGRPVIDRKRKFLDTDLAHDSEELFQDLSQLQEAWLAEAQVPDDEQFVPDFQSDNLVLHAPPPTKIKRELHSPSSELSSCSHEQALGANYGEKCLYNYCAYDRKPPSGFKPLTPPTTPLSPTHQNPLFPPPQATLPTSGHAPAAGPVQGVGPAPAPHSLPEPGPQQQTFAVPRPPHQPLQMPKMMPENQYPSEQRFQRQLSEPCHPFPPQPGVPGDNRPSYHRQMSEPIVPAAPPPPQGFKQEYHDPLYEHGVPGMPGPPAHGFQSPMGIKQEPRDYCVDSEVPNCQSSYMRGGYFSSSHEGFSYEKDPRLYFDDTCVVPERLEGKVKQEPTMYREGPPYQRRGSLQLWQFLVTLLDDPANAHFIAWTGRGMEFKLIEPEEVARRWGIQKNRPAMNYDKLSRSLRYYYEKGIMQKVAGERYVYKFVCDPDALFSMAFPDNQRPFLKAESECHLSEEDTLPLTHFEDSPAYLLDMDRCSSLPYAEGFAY
Chain of ELF1 (P32519 whole entry): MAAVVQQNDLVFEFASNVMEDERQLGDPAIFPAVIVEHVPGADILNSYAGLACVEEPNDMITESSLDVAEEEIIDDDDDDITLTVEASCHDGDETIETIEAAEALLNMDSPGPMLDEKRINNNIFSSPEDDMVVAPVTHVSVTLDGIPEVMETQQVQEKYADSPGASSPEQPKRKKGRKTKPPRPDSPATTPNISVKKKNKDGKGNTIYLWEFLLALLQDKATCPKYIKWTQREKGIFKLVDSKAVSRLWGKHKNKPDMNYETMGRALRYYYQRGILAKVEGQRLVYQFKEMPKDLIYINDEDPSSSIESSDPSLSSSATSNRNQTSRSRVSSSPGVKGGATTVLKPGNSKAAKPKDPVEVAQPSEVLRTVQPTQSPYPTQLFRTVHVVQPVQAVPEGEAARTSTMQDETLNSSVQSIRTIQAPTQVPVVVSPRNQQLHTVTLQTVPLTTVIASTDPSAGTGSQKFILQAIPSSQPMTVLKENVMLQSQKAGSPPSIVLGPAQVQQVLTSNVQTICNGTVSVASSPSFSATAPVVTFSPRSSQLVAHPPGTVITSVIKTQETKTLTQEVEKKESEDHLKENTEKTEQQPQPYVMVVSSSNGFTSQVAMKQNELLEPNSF

As to GGATAT, the binding signal is 1.61 fold enrichment (6-mer frequency, TF over GST control) in test [1]; 1.65 fold enrichment (6-mer frequency, TF over GST control) in [2]; 1.45 fold enrichment (6-mer frequency, TF over GST control) in test [3]; 2 fold enrichment (6-mer frequency, TF over GST control) in test [4]; 1.48 fold enrichment (6-mer frequency, TF over GST control) in test [5]; 1.55 fold enrichment (6-mer frequency, TF over GST control) in [6]. Further, the binding signal is 1.37 fold enrichment (6-mer frequency, TF over GST control) in [7]; 1.58 fold enrichment (6-mer frequency, TF over GST control) in test [8]; 1.55 fold enrichment (6-mer frequency, TF over GST control) in [9]; 3.83 fold enrichment (6-mer frequency, TF over GST control) in test [10]; 1.71 fold enrichment (6-mer frequency, TF over GST control) in test [11]; 1.53 fold enrichment (6-mer frequency, TF over GST control) in [12]. Also, the binding signal was 1.38 fold enrichment (6-mer frequency, TF over GST control) in test [13]; 1.48 fold enrichment (6-mer frequency, TF over GST control) in [14]; 1.55 fold enrichment (6-mer frequency, TF over GST control) in [15]; 1.78 fold enrichment (6-mer frequency, TF over GST control) in [16]; 1.09 fold enrichment (6-mer frequency, TF over GST control) in test [17]; 1.62 fold enrichment (6-mer frequency, TF over GST control) in test [18].
